The results in this text go back to PubChem BioAssay (EPA / NIEHS).

Test [1] deals with Nuclear respiratory factor 1 (Homo sapiens) (UniProt Q16656). The test can be described thus: ATG_NRF1_CIS: Attagene CIS-FACTORIAL HepG2 Assay for human Nuclear Respiratory Factor 1 (NRF1) Orphan Gene (AID 2282987). Particulars: HepG2 NRF1 cis-element reporter, Attagene multiplex; actives raise or lower the signal. The procedure, abridged:
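Endogenous NRF1-driven reporter transcription measured in transiently transfected human HepG2 liver cells. Readout: reporter mRNA by RT-PCR and capillary electrophoresis with fluorescence detection, 24 h post-dosing. Gain or loss of signal fitted relative to DMSO baseline.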

Test [2] in a line: ATG_NFI_CIS: Attagene CIS-FACTORIAL HepG2 Assay for human Nuclear Factor I (NFI) (AID 2282989). Particulars: HepG2 cis-regulatory reporter, NFI response element transcription; actives raise or lower the signal. The procedure, abridged: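 After transient transfection of HepG2 with cis-promoter reporter constructs and 24 h dosing, RNA is reverse-transcribed, amplified, 6-FAM end-labelled and HpaI-digested before capillary analysis. Bidirectional curve fitting against DMSO.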

Test [3] addresses Myc proto-oncogene protein (Homo sapiens) (UniProt P01106). The test can be described thus: ATG_Myc_CIS: Attagene CIS-FACTORIAL HepG2 Assay for human Myelocytomatosis (Myc) Proto-Oncogene Transcription Factor (AID 2282990). Particulars: HepG2, Attagene cis-reporter transcription factor activity; actives raise or lower the signal. The essentials:
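Cells of the HepG2 human liver line bear multiple cis-driven reporter transcription units. Reporter mRNA after 24 h exposure is reverse-transcribed, amplified, labelled and resolved by capillary electrophoresis, with gain- or loss-of-signal fitting relative to DMSO.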

Test [4] can be described thus: ATG_NF_kB_CIS: Attagene CIS-FACTORIAL HepG2 Assay for human Nuclear Factor Kappa B (NF-kB) (AID 2282991). The conditions noted are these: HepG2 Attagene cis-factorial NF-kB reporter mRNA; actives raise or lower the signal. The essentials: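 Read-out: reporter transcript levels quantified by RT-PCR plus capillary electrophoresis of 6-FAM-labelled, HpaI-cut fragments. Transfected HepG2 cells, 24 h compound exposure, endogenous NF-kB-driven cis element; gain or loss scored versus DMSO.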

The nature of test [5]: ATG_NRF2_ARE_CIS: Attagene CIS-FACTORIAL HepG2 Assay for human Nuclear Factor Erythroid 2 Related Factor 2 (NFR2) response to Antioxidant Response Elements (ARE) (AID 2282992). The conditions noted are these: HepG2 Attagene ARE/NRF2 reporter, transcription factor activity; actives raise or lower the signal. The essentials: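 Endogenous transcription factor activity in human liver HepG2 cells is tracked via a cis-element-driven reporter within a multiplexed set. mRNA induction is read by RT-PCR and capillary electrophoresis after 24 h, with DMSO as baseline.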

Test [6] in a line: ATG_Oct_MLP_CIS: Attagene CIS-FACTORIAL HepG2 Assay for human Octamer-Binding Transcription Factor (Oct) (AID 2282993). Particulars: HepG2 Attagene cis-factorial Oct reporter, mRNA; actives raise or lower the signal. The procedure, abridged:
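Cells of the HepG2 line express promoter-controlled reporter sequences whose mRNA levels, after 24 h treatment, are measured by RT-PCR and capillary electrophoresis. Increases and decreases are scored relative to DMSO.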

Test [7] concerns the target Cellular tumor antigen p53 (Homo sapiens) (UniProt P04637). The test can be described thus: ATG_p53_CIS: Attagene CIS-FACTORIAL HepG2 Assay for human p53 Transcription Factor (AID 2282994). The conditions noted are these: HepG2 p53 cis-element reporter, Attagene mRNA; actives raise or lower the signal. The procedure, abridged:
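Steps: transfect HepG2 with multiplexed cis reporter constructs; dose chemicals 24 h; extract RNA, reverse-transcribe, PCR-amplify reporter sequences; FAM-label, HpaI-digest, resolve fragments by CE. Activity fitted both directions relative to DMSO.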

For test [8], the target named is Retinoic acid receptor alpha (Homo sapiens) (UniProt P10276). As to the kind of experiment: ATG_RARa_TRANS: Attagene TRANS-FACTORIAL HepG2 Assay for human Retinoic Acid Receptor alpha (RARa) (AID 2283005; active = hit-call score of the fitted dose curve at least 0.9, where 1 is the maximum). The procedure, abridged:
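Reporter transcripts, measured by RT-PCR with fluorescent labeling and capillary electrophoresis after 24 h dosing, reflect activity of an exogenous human RARa–GAL4 fusion in transiently transfected HepG2. Fitted for increase relative to DMSO.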

The target of test [9] is Peroxisome proliferator-activated receptor gamma (Homo sapiens) (UniProt P37231). The test can be described thus: ATG_PPARg_TRANS: Attagene TRANS-FACTORIAL HepG2 Assay for human Peroxisome Proliferator-activated Receptor-gamma (PPARg) (AID 2283007; active = hit-call score of the fitted dose curve at least 0.9, where 1 is the maximum). The essentials:
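Read-out: reporter mRNA induction, detected by fluorescence after RT-PCR and capillary electrophoresis. Transiently transfected human HepG2 liver cells carrying a chimeric NR-Gal4 construct were dosed for 24 h; activity was fitted upward relative to DMSO.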

The target in test [10] is human Peroxisome Proliferator-activated Receptor alpha (PPARa), PPARA (gene 5465) (UniProt Q07869). The test can be described thus: ATG_PPARa_TRANS: Attagene TRANS-FACTORIAL HepG2 Assay for human Peroxisome Proliferator-activated Receptor alpha (PPARa) (AID 2283001; active = hit-call score of the fitted dose curve at least 0.9, where 1 is the maximum;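 as to AC50: potency for gain of reporter signal over DMSO so agonist or activator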). The essentials:
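Reporter transcripts quantified by RT-PCR plus capillary electrophoresis after 24 h treatment, fitted upward relative to DMSO. Cells: human HepG2 transiently carrying multiple GAL4-UAS reporter units driven by NR-Gal4 chimeras.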

For test [11], the target named is human Peroxisome Proliferator-activated Receptor delta (PPARd), PPARD (gene 5467) (UniProt Q03181). As to the kind of experiment: ATG_PPARd_TRANS: Attagene TRANS-FACTORIAL HepG2 Assay for human Peroxisome Proliferator-activated Receptor delta (PPARd) (AID 2283002; active = hit-call score of the fitted dose curve at least 0.9, where 1 is the maximum). The essentials: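 Cell-based TRANS reporter: HepG2, transient MRTU transfection, 24 h exposure. Readout = reporter mRNA (RT-PCR/CE, 6-FAM). Gain-of-signal fit vs DMSO control.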

Test [12] addresses human Retinoic Acid Receptor gamma (RARg), RARG (gene 5916) (UniProt P13631). As to the kind of experiment: ATG_RARg_TRANS: Attagene TRANS-FACTORIAL HepG2 Assay for human Retinoic Acid Receptor gamma (RARg) (AID 2283009; active = hit-call score of the fitted dose curve at least 0.9, where 1 is the maximum). The essentials: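 TRANS format measured activity of exogenous NR-GAL4 fusion (RARg) in transfected HepG2 liver cells after 24 h dosing. Induced reporter RNA was detected by RT-PCR/capillary electrophoresis fluorescence, analysed in the positive direction against DMSO.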

Test [13] addresses Nuclear receptor subfamily 1 group I member 2 (Homo sapiens) (UniProt O75469). The test can be described thus: ATG_PXR_TRANS: Attagene TRANS-FACTORIAL HepG2 Assay for human Pregnane X Receptor (PXR) (AID 2283008; active = hit-call score of the fitted dose curve at least 0.9, where 1 is the maximum). The procedure, abridged: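 HepG2 transfected (FuGene 6) with GAL4-UAS reporter units + PXR-Gal4 chimera; dosed 24 h. Total RNA → oligo(dT) RT → PCR → 6-FAM primer extension → HpaI cut → CE. Gain-of-signal vs DMSO.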

A short description of test [14]: BSK_3C_TissueFactor: BioMAP Diversity Plus: 3C Assay for Tissue Factor Biomarker Activity (AID 2282997). Particulars: BioMAP 3C HUVEC, tissue factor biomarker readout; actives raise or lower the signal. The procedure, abridged:
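After a 24 h chemical exposure of primary human umbilical vein endothelial cells, Tissue Factor levels were quantified by ELISA.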

Test [15] can be described thus: BSK_3C_uPAR: BioMAP Diversity Plus: 3C Assay for Urokinase-type plasminogen activator receptor (uPAR) Biomarker Activity (AID 2282998). The conditions noted are these: BioMAP 3C HUVEC, uPAR biomarker ELISA; actives raise or lower the signal. The procedure, abridged: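 Endothelial primary cells of human umbilical vein origin received test chemical; 24 h later uPAR was assayed by ELISA. Fitting was bidirectional, DMSO as negative control.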
In general terms: In an ELISA, binding on a coated surface is turned into a signal by an enzyme label.

A short description of test [16]: BSK_3C_VCAM1: BioMAP Diversity Plus: 3C Assay for Vascular cell adhesion molecule 1 (VCAM1) Biomarker Activity (AID 2282999). The conditions noted are these: BioMAP 3C HUVEC, VCAM1 ELISA, cytokine-stimulated; actives raise or lower the signal. The essentials: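 Activity fitted in both directions relative to DMSO, with ELISA measurement of the surface marker on primary HUVEC (3C) at 24 h post-treatment; parallel SRB staining (0.1% SRB, TCA-fixed, 560 nm) flagged overt cytotoxicity.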

Test [17] can be described thus: BSK_4H_Eotaxin3: BioMAP Diversity Plus: 4H Assay for Eotaxin 3 Biomarker Activity (AID 2283000).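 Also: CCL26 protein level quantified by ELISA in parallel with SRB cytotoxicity check.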 Particulars: primary human endothelial cells (HUVEC); actives raise or lower the signal. The procedure, abridged:
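Chemicals were added to human umbilical vein endothelium cultures, and Eotaxin-3 was quantified by ELISA at 24 h. Values were derived by bidirectional fitting with DMSO serving as negative control and activity baseline.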

Read-out in test [18]: Intercellular Adhesion Molecule 1 (ICAM1), ICAM1 (gene 3383)
The test can be described thus: BSK_3C_ICAM1: BioMAP Diversity Plus: 3C Assay for Intercellular Adhesion Molecule 1 (ICAM1) Biomarker Activity (AID 2283003). Particulars: primary human endothelial cells (HUVEC); actives raise or lower the signal. The essentials:
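Chemicals are dosed onto primary human umbilical vein endothelium (3C system). After 24 h, ICAM-1 is measured by ELISA, and responses are fitted bidirectionally relative to DMSO.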

Test [19] can be described thus: BSK_3C_Proliferation: Cell Proliferation Assessment in the BioMAP Diversity Plus: 3C Assay (AID 2283006). The conditions noted are these: primary human endothelial cells (HUVEC). The essentials: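 Cells (human umbilical vein endothelial, sub-confluent) receive test chemical; after 48 h they are fixed in 10% trichloroacetic acid, stained with 0.1% SRB and read at 560 nm. Activity is referenced to DMSO, fitting increases and decreases.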

For test [20], the target named is human Retinoic Acid Receptor beta (RARb), RARB (gene 5915) (UniProt P10826). The test can be described thus: ATG_RARb_TRANS: Attagene TRANS-FACTORIAL HepG2 Assay for human Retinoic Acid Receptor beta (AID 2283004; active = hit-call score of the fitted dose curve at least 0.9, where 1 is the maximum). The procedure, abridged:
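Transient transfection of HepG2 with multiple reporter units → chemical dosing, 24 h → total RNA isolation → RT with oligo(dT) → reporter-specific PCR, 6-FAM primer extension, HpaI digest → capillary electrophoresis. Positive direction vs DMSO control.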

Results filed as inconclusive are left out. Activity calls are given as the source filed them. The calls were made as follows, unless noted: active = hit-call score of the fitted dose curve at least 0.9, where 1 is the maximum; inactive = score below 0.9.

By AC50 is commonly meant the midpoint of the concentration-response curve, whichever way the signal moves.

Sequence of human Peroxisome Proliferator-activated Receptor delta (PPARd), PPARD (gene 5467) (Q03181 whole entry, looked up): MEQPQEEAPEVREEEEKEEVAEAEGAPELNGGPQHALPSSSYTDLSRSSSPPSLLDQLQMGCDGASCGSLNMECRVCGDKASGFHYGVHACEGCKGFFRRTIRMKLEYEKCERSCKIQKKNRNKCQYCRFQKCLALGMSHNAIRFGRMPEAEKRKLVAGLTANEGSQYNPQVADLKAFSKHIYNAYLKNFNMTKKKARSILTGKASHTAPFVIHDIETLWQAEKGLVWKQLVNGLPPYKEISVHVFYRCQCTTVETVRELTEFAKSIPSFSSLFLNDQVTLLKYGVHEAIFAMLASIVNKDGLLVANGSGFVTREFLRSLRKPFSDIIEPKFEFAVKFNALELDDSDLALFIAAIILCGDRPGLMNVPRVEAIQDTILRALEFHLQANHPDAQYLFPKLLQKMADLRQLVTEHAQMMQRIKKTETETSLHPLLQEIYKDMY
Sequence of Peroxisome proliferator-activated receptor gamma (Homo sapiens) (P37231 whole entry, looked up, the tested form may be a part): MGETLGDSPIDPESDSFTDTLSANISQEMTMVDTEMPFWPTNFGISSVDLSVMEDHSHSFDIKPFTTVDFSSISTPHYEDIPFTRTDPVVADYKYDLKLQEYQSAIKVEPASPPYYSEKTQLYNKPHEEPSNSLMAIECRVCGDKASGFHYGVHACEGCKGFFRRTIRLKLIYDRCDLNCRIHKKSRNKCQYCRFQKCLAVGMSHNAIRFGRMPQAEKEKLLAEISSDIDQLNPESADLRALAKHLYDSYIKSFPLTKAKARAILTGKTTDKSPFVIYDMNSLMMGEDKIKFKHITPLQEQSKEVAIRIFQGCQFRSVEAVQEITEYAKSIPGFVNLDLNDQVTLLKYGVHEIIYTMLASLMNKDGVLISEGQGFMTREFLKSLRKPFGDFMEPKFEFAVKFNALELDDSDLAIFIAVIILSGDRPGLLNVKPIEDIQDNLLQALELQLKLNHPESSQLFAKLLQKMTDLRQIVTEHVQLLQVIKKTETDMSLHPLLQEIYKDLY
Sequence of Cellular tumor antigen p53 (Homo sapiens) (P04637 whole entry, looked up, the tested form may be a part): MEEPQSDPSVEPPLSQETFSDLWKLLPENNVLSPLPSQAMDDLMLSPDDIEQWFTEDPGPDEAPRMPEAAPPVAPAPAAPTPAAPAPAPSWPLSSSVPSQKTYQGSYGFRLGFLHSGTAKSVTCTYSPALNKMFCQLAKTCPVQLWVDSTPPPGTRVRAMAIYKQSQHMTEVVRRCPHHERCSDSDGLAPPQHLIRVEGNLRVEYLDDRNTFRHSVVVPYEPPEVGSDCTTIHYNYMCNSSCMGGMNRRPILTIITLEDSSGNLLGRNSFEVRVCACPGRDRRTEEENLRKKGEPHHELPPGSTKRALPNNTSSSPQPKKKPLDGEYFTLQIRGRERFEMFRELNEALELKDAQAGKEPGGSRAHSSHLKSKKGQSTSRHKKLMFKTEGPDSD
Sequence of Myc proto-oncogene protein (Homo sapiens) (P01106 whole entry, looked up): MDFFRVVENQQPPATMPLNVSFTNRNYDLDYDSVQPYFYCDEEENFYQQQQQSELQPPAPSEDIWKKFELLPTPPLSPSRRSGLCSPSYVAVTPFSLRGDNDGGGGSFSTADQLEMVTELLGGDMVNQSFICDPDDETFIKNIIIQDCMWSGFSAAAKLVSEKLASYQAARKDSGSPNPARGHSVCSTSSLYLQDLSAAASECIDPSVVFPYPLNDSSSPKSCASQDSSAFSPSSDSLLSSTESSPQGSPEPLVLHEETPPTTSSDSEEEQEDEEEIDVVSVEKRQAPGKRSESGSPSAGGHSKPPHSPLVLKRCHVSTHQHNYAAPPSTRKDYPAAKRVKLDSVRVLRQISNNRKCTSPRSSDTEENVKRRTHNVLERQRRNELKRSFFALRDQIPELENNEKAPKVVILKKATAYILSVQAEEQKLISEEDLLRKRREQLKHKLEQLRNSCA
Sequence of human Retinoic Acid Receptor gamma (RARg), RARG (gene 5916) (P13631 whole entry, looked up, the tested form may be a part): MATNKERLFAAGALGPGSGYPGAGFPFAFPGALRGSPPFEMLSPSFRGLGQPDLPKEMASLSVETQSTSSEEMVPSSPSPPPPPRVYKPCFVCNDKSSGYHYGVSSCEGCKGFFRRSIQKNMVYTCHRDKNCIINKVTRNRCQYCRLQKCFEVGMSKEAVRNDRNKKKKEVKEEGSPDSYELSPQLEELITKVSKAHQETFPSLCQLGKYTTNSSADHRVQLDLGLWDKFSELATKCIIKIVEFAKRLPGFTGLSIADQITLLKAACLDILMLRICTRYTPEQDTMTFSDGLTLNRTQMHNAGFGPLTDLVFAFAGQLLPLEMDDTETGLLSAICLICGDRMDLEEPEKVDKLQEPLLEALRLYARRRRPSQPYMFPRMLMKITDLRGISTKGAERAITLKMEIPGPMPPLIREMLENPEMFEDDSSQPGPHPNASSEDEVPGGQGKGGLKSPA
Sequence of Nuclear receptor subfamily 1 group I member 2 (Homo sapiens) (O75469 whole entry, looked up, the tested form may be a part): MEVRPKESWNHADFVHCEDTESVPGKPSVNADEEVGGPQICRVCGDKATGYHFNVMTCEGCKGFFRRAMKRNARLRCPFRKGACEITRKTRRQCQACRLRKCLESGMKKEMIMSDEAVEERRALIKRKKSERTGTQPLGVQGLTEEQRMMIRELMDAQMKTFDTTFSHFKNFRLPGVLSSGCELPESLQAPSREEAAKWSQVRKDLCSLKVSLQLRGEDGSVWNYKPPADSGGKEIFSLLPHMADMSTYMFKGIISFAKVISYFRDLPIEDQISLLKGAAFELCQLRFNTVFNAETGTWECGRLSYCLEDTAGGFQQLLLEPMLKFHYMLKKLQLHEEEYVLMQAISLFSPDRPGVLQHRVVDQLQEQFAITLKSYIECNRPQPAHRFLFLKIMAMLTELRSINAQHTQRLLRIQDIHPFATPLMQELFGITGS
Sequence of human Peroxisome Proliferator-activated Receptor alpha (PPARa), PPARA (gene 5465) (Q07869 whole entry, looked up, the tested form may be a part): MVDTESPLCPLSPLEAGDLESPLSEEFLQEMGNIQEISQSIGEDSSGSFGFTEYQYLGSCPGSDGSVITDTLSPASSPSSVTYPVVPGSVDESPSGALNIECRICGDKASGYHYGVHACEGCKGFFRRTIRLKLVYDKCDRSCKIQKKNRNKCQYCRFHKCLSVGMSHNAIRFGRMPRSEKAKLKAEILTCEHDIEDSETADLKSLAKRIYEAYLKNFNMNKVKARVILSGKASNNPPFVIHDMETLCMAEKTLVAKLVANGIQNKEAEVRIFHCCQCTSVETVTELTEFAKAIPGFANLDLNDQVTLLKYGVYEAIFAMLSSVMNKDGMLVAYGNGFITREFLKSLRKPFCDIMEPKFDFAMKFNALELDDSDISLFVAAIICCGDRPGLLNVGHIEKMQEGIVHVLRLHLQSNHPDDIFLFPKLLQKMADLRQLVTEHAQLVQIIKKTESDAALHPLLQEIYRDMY
Sequence of Nuclear respiratory factor 1 (Homo sapiens) (Q16656 whole entry, looked up): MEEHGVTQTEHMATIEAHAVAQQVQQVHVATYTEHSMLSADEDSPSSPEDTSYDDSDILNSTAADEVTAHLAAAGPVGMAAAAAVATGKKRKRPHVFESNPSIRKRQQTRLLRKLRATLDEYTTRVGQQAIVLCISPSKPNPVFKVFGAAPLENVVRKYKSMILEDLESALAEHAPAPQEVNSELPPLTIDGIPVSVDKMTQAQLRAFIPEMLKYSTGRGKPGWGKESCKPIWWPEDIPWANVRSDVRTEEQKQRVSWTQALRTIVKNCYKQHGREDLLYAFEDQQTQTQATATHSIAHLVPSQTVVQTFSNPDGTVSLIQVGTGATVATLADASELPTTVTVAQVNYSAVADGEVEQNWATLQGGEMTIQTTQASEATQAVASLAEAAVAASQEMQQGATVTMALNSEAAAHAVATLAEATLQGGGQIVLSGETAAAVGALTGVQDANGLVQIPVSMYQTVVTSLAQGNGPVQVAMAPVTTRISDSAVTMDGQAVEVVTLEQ
Sequence of Retinoic acid receptor alpha (Homo sapiens) (P10276 whole entry, looked up, the tested form may be a part): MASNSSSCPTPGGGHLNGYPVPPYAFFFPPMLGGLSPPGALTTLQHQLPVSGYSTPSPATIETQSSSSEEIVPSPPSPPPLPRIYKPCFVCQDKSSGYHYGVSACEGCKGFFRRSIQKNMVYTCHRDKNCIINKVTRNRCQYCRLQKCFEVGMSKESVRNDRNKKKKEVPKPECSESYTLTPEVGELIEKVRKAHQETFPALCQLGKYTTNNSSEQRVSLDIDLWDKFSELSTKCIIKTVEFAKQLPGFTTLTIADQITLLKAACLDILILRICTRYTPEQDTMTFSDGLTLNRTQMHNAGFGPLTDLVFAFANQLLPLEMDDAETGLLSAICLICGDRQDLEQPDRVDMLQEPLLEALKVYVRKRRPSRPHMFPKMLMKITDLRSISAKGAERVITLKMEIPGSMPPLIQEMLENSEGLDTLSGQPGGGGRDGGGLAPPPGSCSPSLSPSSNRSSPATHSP
Sequence of human Retinoic Acid Receptor beta (RARb), RARB (gene 5915) (P10826 whole entry, looked up): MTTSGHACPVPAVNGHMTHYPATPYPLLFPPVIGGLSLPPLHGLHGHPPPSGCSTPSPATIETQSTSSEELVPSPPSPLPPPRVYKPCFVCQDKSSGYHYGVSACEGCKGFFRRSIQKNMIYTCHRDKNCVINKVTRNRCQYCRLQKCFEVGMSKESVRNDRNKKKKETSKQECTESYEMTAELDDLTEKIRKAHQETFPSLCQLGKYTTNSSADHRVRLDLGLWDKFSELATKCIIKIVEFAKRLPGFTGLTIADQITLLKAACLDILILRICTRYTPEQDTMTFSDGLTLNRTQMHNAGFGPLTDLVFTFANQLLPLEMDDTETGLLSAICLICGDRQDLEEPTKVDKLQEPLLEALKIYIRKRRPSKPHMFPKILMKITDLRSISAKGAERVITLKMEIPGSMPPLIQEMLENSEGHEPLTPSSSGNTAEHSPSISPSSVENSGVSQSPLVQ

As to `CCc1ccc(C)nc1`, the result in test [1], in [2], in test [3], in test [4], in [5] and in test [6] was inactive. The molecule was called inactive in test [7], in [8] and in test [9].
With `CCCCCC/C=C/CCCCCCCC(=O)O`, the molecule was classed as inactive in test [1], in test [2], in [3], in test [4], in test [5] and in test [6]. Further, the molecule was classed as inactive in [7], in test [11], in test [9] and in test [12]. Also, the AC50 in test [10] was 37.6 µM (active).
Turning to `CCCCC(CC)COC(=O)c1ccc(N(C)C)cc1` (configuration not stated), the result in [1], in test [2], in test [3], in test [4], in test [6] and in [11] was inactive. Further, the AC50 is 27.4 µM (active) in [5], 30.3 µM (active) in [9] and 27.2 µM (active) in test [13].
Consider `NC(=O)C(F)(F)C(F)(F)C(F)(F)C(F)(F)C(N)=O`, for which the result in test [1], in [2], in test [3], in [4], in [6] and in [7] was inactive. Also, the outcome in test [14], in test [15], in [16], in test [17], in test [10] and in test [11] was inactive. Also, the outcome in test [18], in test [19], in test [9] and in test [13] was inactive.
In the case of `NC(O)(C(F)(F)F)C(F)(F)F`, the outcome in [1], in [2], in [3], in test [4], in test [5] and in test [6] was inactive. Besides, the outcome in [14], in test [15], in [16], in test [17], in test [11] and in test [18] was inactive. Further, the result in [19] and in test [13] was inactive.
In the case of `CN1CN(C)CN(C)C1`, the outcome in test [1], in [2], in test [3], in [4], in [5] and in test [10] was inactive. The call in [20], in test [8], in test [9] and in test [12] was inactive. Besides, in test [6], the AC50 was 165 µM (active).
Regarding `OCCC(O)CO` (configuration not stated), the molecule was classed as inactive in test [1], in test [2], in test [3], in test [4], in test [5] and in [6]. The molecule was classed as inactive in test [12].
